The values below come from PubChem BioAssay (NCATS).

The structures appear in SMILES notation. “And” between values parts separate entries of the source, which are not always exact repeats. Equal entries are not always repeated. Inconclusive results are not listed. The source made the active and inactive calls. Unless noted, calls follow the shape of the dose curve; as a rule, active = well fitted curve in the direction sought with a large enough effect; inconclusive = small, poorly fitted or top-dose-only effect, or another doubt; inactive = no such curve, though single readings can be large; an effect the other way counts as inactive or inconclusive.

The target in test [1] is Alpha-galactosidase A (Homo sapiens) (UniProt P06280). The test can be described thus: Counterscreen for Glucocerebrosidase Inhibitors: qHTS Assay for Human alpha-Galactosidase at pH 4.5 (AID 992). Also: 0% is about no effect. The procedure, abridged: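 Each compound is preincubated briefly with 2 nM enzyme before substrate addition (80 uM); plates then sit 20 min at ambient temperature, are quenched with 1M NaOH/1M glycine, and read fluorometrically.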
Background: The purpose of a counterscreen is to sort out artefacts and off-target activity.

Test [2] has as its target alpha-glucosidase (Oryza sativa, rice) (UniProt Q653V4). In words: Counterscreen for Glucocerebrosidase Inhibitors: qHTS Assay for Rice alpha-Glucosidase at pH 5.0 (AID 997).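 Also: 0% = full activity with enzyme and -100% = basal without enzyme.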 The method in brief: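 Endpoint fluorogenic assay at pH 5.0: compounds (0.7 nM to 77 uM) titrated against 4 nM rice enzyme and 400 uM 4-MU-alpha-glucoside for 20 min at room temperature; NaOH/glycine stop, read ex 365/em 440 nm, Hill-fitted AC50.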

Test [3] can be described thus: qHTS Assay for Lipid Storage Modulators (AID 1519; calls by dose curve; as to activity change, negative = inhibition: % is scaled to controls: 0 for no effect and ±100 for the full control effect). The following applies: Drosophila S3 cells, BODIPY lipid droplet/cell ratio, laser cytometry, cells loaded with oleic acid. The procedure, abridged: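 Cells seeded at 5,000 per well were treated with compounds over a concentration series and loaded with oleic acid (400 uM, as added). Lipid droplet fluorescence (488 nm excitation, 500-530 nm channel) was read by laser-scanning cytometry and normalized to 20 uM Triacsin C.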
(In general: qHTS replaces the single test concentration by a dilution series.)

The target in test [4] is DNA repair nuclease/redox regulator APEX1 (Homo sapiens) (UniProt P27695). In words: qHTS Validation Assay for Inhibitors of the Human Apurinic/apyrimidinic Endonuclease 1 (APE1) (AID 1705;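 also: TAMRA fluorescence gain over two minutes as APE1 cuts a quenched THF abasic duplex; % is scaled to controls: 0 for no effect and ±100 for the full control effect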). The procedure, abridged: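 qHTS, 1536-well. APE1 + cpd 15 min RT → 50 nM TAMRA/BHQ-2 THF-abasic dsDNA substrate → kinetic fluorescence, 3 reads/60 s; delta(read3−read1) = reaction progress. No-enzyme buffer = negative control.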

Test [5] in a line: Counterscreen for APE1 Inhibitors: Fluorescent Dye Displacement Validation Assay (AID 1707).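 Also: plate controls were ThO with dsDNA and no compound for no effect and ThO without dsDNA for full effect.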 The method in brief:
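Loss of Thiazole Orange fluorescence marks promiscuous DNA binders. The dye (250 nM) is mixed with 50 nM abasic-site dsDNA in pH7.5 Tris buffer containing MgCl2, then compounds are added and emission is read once.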

Test [6] deals with Endonuclease 4 (Escherichia coli (strain K12)) (UniProt P0A6C1). In words: Counterscreen for APE1 Inhibitors: qHTS Validation Assay for Inhibitors of Endonuclease IV (AID 1708). Also: % is scaled to controls: 0 for no effect and ±100 for the full control effect. The procedure, abridged:
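Conditions: 2 nM enzyme, 50 nM TAMRA/BHQ-2 substrate, pH 7.5 Tris buffer with 2 mM MgCl2, RT. Compound preincubation 15 min; readout three fluorescence reads 60 s apart, third-minus-first.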

A short description of test [7]: Cell Viability - LYMP1-002 - Assay at 24 hr (AID 993). Also: % is scaled to controls: 0 for no effect and ±100 for the full control effect. The procedure, abridged:
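Acute toxicity is measured as concentration-dependent loss of cellular ATP in a human lymphoblastoid line (Coriell LYMP1-002) after 24 h treatment in complete medium. ATP is quantified by luciferase luminescence and AC50 derived by Hill modelling.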

The mark [8] stands for this setting: measured here: cell count channel max response.
The mark [9] stands for this setting: measured here: lipid channel max response.

Sequence of DNA repair nuclease/redox regulator APEX1 (Homo sapiens) (P27695 whole entry, looked up): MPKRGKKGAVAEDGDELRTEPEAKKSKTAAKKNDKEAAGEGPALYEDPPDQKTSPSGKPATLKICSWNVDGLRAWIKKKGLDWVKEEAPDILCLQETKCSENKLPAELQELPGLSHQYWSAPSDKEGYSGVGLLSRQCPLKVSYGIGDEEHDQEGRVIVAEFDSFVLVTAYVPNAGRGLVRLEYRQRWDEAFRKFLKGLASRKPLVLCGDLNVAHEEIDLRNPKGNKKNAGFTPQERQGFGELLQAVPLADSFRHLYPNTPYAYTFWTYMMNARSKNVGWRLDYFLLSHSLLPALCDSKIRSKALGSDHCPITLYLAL
Sequence of Alpha-galactosidase A (Homo sapiens) (P06280 whole entry, looked up): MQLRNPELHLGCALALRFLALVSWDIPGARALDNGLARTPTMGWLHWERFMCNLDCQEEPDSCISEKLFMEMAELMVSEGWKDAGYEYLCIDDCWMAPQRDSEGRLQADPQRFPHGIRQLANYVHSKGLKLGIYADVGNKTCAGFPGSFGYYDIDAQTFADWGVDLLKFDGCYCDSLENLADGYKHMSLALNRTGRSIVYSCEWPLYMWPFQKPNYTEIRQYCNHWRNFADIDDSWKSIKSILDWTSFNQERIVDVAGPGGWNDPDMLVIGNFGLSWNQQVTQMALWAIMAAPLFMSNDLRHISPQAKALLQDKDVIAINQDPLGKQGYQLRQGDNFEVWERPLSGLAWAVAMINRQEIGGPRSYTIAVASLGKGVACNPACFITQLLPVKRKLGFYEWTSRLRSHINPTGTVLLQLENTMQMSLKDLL

For `CC(C)NC[C@H](O)c1ccc(O)c(O)c1`, the result in test [1] and in test [2] was inactive. For the same compound, the activity change, negative = inhibition in test [3] (at 25.7 µM (top of the series)) was -3.67% (inactive); in test [3] (at 57.5 µM (top of the series)), 0.654% (inactive) and 2.27% (inactive). For the same compound, the max response in test [3] (setting [8]) was -12.5% and 0.715% and 18.4%; in test [3] (setting [9]), -17.7% and 2.86% and 19.2%. In addition, the Potency entry in test [4], in test [5] and in test [6] was “inactive” throughout.
In the case of `C[C@](N)(Cc1ccc(O)cc1)C(=O)O`, the activity change, negative = inhibition in test [3] (at 57.5 µM (top of the series)) was 2.05% (inactive). In addition, the max response was 7.9% in test [3] (setting [8]) and 13.3% in test [3] (setting [9]). The Potency entry in test [4], in test [5] and in test [6] was “inactive” in each case.
With `NS(=O)(=O)c1cc2c(cc1C(F)(F)F)NC(Cc1ccccc1)NS2(=O)=O` (configuration not stated), the activity change, negative = inhibition in test [3] (at 57.5 µM (top of the series)) was 2.56% (inactive). Moreover, the max response amounted to 6.37% in test [3] (setting [8]) and 10.5% in test [3] (setting [9]).
With `Nc1ccc(S(=O)(=O)NC(=O)c2ccccc2)cc1`, the values for the activity change, negative = inhibition in test [3] (at 25.7 µM (top of the series)) and in test [3] (at 57.5 µM (top of the series)) were 2.01% (inactive) and 8.83% (inactive), respectively. Further, the max response is -14.6% and 20.6% in test [3] (setting [8]); -13.2% and 26.2% in test [3] (setting [9]).
In the case of `CC(C(O)c1ccc(O)cc1)N1CCC(Cc2ccccc2)CC1` (configuration not stated), the activity change, negative = inhibition in test [3] (at 57.5 µM (top of the series)) is 3.33% (inactive). Further, the max response in test [3] (setting [8]) came to 9.6%; in test [3] (setting [9]) it was 16%. Also, the Potency entry in test [4], in test [5] and in test [6] was “inactive” in each case.
With `CCCCN1CCCC[C@H]1C(=O)Nc1c(C)cccc1C`, the activity change, negative = inhibition in test [3] (at 25.7 µM (top of the series)) is -1.47% (inactive). For the same compound, the max response came out at 8.59% in test [3] (setting [8]) and 9.64% in test [3] (setting [9]).
Regarding `CN1CCOC(c2ccccc2)c2ccccc2C1` (configuration not stated), in test [3] (at 57.5 µM (top of the series)), the activity change, negative = inhibition is 6.92% (inactive). Moreover, the max response in test [3] (setting [8]) stood at 13.7%; in test [3] (setting [9]), 26.3%.
As for `Nc1ccc(S(=O)(=O)Nc2ccc(Cl)nn2)cc1`, the activity change, negative = inhibition was 0.129% (inactive) in test [3] (at 25.7 µM (top of the series)) and 9.01% (inactive) in test [3] (at 57.5 µM (top of the series)). For the same compound, the max response is 5.02% and 19.5% in test [3] (setting [8]); 5.1% and 34.7% in test [3] (setting [9]).
As to `CNCCCC1c2ccccc2C=Cc2ccccc21`, the call in test [1] and in test [2] was inactive. In addition, the activity change, negative = inhibition in test [3] (at 25.7 µM (top of the series)) is -5.19% (inactive); in test [3] (at 57.5 µM (top of the series)) it was 0.497% (inactive). The max response was -11.5% and -13.6% in test [3] (setting [8]); -15.9% in test [3] (setting [9]). In addition, the Potency result in test [4] and in test [5] was “inactive” each time.
Regarding `CN(C)CCCN1c2ccccc2Sc2ccc(Cl)cc21`, the call in test [1] and in test [2] was inactive. Also, the activity change, negative = inhibition in test [3] (at 25.7 µM (top of the series)) was -3.35% (inactive); in test [3] (at 57.5 µM (top of the series)), 10.9% (inactive). Also, the max response is -15.1% and 7.95% in test [3] (setting [8]); -17.6% and 24.6% in test [3] (setting [9]). The Potency entry in test [4] and in test [5] was “inactive” throughout.
For `CCCCN(CCCC)CCCOC(=O)c1ccc(N)cc1`, the activity change, negative = inhibition in test [3] (at 25.7 µM (top of the series)) is -3.3% (inactive); in test [3] (at 57.5 µM (top of the series)), 6.89% (inactive). Further, the max response in test [3] (setting [8]) is -6.51% and -0.907%; in test [3] (setting [9]), -7.52% and 11.8%.
Take `Cn1cc[nH]c1=S`: the figures for the activity change, negative = inhibition in test [3] (at 25.7 µM (top of the series)) and in test [3] (at 57.5 µM (top of the series)) were -0.635% (inactive) and 4.03% (inactive), respectively. Also, the max response in test [3] (setting [8]) is -10.4% and 8.98%; in test [3] (setting [9]), -9.93% and 13%.
Take `CN(C)CCC=C1c2ccccc2CCc2ccccc21`: the compound was classed as inactive in test [1] and in test [2]. The Potency entry in test [7], in test [4] and in test [5] was “inactive” in each case. For the same compound, the activity change, negative = inhibition in test [3] (at 25.7 µM (top of the series)) is -5.26% (inactive); in test [3] (at 57.5 µM (top of the series)), -0.124% (inactive) and 0.255% (inactive). Besides, the max response in test [3] (setting [8]) is -13.5% and 9.92% and -13.3%; in test [3] (setting [9]), -18.6% and 12.5% and -14.8%.
Turning to `O=c1cc(CO)occ1O`, in test [3] (at 57.5 µM (top of the series)), the activity change, negative = inhibition was 0.978% (inactive). Besides, the max response in test [3] (setting [8]) came out at 23.1%; in test [3] (setting [9]), 26.9%.
As to `O=C(CCCN1CCN(c2ccccn2)CC1)c1ccc(F)cc1`, the activity change, negative = inhibition was 0.351% (inactive) in test [3] (at 25.7 µM (top of the series)) and 15.3% (inactive) in test [3] (at 57.5 µM (top of the series)). For the same compound, the max response in test [3] (setting [8]) is -7.79% and 5.38%; in test [3] (setting [9]) it was -10.2% and 27.2%.
On to `c1ccc2c(CC3=NCCN3)cccc2c1`, for which the activity change, negative = inhibition is -0.324% (inactive) in test [3] (at 25.7 µM (top of the series)) and 4.27% (inactive) in test [3] (at 57.5 µM (top of the series)). The max response in test [3] (setting [8]) was -14.5% and 1.91%; in test [3] (setting [9]), -13.5% and 9.6%.
